# Results reported in PubChem BioAssay (NCI).
# Compounds without any hit were thinned out: in the full panel of roughly 83,000, 20% have a hit.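 How to read the values: 0–100, growth inhibition (40 = 60% inhibited); 0, no net growth; -100 to 0, cell death (-40 = 40% of starting cells died; -100 = all dead).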 A number with no mark means an inactive call. Active and inactive are the calls of the source. Rule for the calls: active = growth percent below 10; inactive = the rest.
# Columns and labels:
# Test in all cases: NCI-60 one-dose screen, 48 h (100 = growth as untreated, 0 = no growth, -100 = all killed)
# Details in all cases: 10 µM unless noted
# NCI-H23 lung = system: NCI-H23 lung
# NCI-H226 lung = system: NCI-H226 lung
# NCI-H322M lung = system: NCI-H322M lung
# HOP-62 NSCLC = system: HOP-62 NSCLC
# NCI-H522 lung = system: NCI-H522 lung
# A549/ATCC NSCLC = system: A549/ATCC NSCLC
# 786-0 renal = system: 786-0 renal
# COLO 205 colon = system: COLO 205 colon
# DU-145 prostate = system: DU-145 prostate
# K-562 leukemia = system: K-562 leukemia
# MALME-3M melanoma = system: MALME-3M melanoma
# MDA-MB-231 breast = system: MDA-MB-231 breast
# RXF 393 renal = system: RXF 393 renal
# SF-268 CNS = system: SF-268 CNS
# SF-539 CNS = system: SF-539 CNS
# UACC-257 melanoma = system: UACC-257 melanoma
# M14 melanoma = system: M14 melanoma
# HCT-15 colon = system: HCT-15 colon
# NCI-H460 lung = system: NCI-H460 lung
# SF-295 CNS = system: SF-295 CNS
Compound,growth (NCI-H23 lung),growth (NCI-H226 lung),growth (NCI-H322M lung) [%],growth (HOP-62 NSCLC) [%],growth (NCI-H522 lung),growth (A549/ATCC NSCLC),growth (786-0 renal),growth (COLO 205 colon),growth (DU-145 prostate),growth (K-562 leukemia),growth (MALME-3M melanoma),growth (MDA-MB-231 breast) [%],growth (RXF 393 renal),growth (SF-268 CNS),growth (SF-539 CNS),growth (UACC-257 melanoma) [%],growth (M14 melanoma),growth (HCT-15 colon),growth (NCI-H460 lung),growth (SF-295 CNS)
O=C(/C=C/c1ccc(O)c(O)c1)N1CCN(c2ccc(Cl)cc2)CC1,62.9%,63.8%,85.1,88.2,-3.39% (active),61.2%,73.1%,71.4%,69.4%,61.8%,66.2%,59.2,58%,57%,66.4%,81.8,67.8%,48.5%,–,–
Clc1cccc(Cc2cn3cc(-c4ccccc4)nc3s2)c1,62.6%,73%,63.5,69.7,45.9%,37.5%,68.9%,-36.6% (active),52.4%,21.1%,85.5%,52.2,94%,64.9%,41.6%,37.4,6.04% (active),40.4%,–,–
CN(C)c1cccc2c(S(=O)(=O)N[C@H]3CC[C@H]4[C@@H]5CCc6cc(O)ccc6[C@H]5CC[C@]34C)cccc12,40.8%,51%,57.3,–,-10.5% (active),18.5%,34.9%,8.09% (active),24%,2.22% (active),29.6%,35,11.2%,40.6%,44.7%,52.8,31.3%,18%,7.05% (active),44.9%
Cc1nn(-c2ccccc2)c2nc(Cl)c(/C=C/C(=O)c3ccccc3)c(-c3ccccc3)c12,102%,89.7%,105,114,89.9%,110%,106%,121%,115%,–,101%,111,103%,106%,–,114,90.1%,101%,–,105%
CCC(CC)NCCCCCNc1cc(OC)cc2cccnc12,94.7%,96.6%,120,84.6,97.7%,96.1%,95%,82.7%,102%,85.1%,119%,83.9,88.1%,85.3%,92%,101,–,92.6%,–,113%
COc1cc2c(cc1OC)C1CCN3C(=O)CCC3N1CC2 (centres undefined),99.3%,113%,124,121,107%,113%,103%,–,111%,–,117%,116,106%,103%,118%,108,116%,110%,–,113%
COc1ccc(C2CC(c3ccc(OC)c(OC)c3)=NN2C(=O)c2cc(OC)c(OC)c(OC)c2)cc1 (centres undefined),46.6%,51.9%,37.7,–,-35.9% (active),27.2%,26.7%,8.03% (active),11.6%,28.3%,57.7%,12.6,-21.4% (active),54.7%,-14.5% (active),66.3,-11.8% (active),32.8%,6.07% (active),4.28% (active)
O=C(/C=C/c1cccnc1)/C=C/c1cccnc1,-5.04% (active),2.94% (active),122,–,-91.2% (active),6.27% (active),5.1% (active),-84.8% (active),-29.6% (active),-15.2% (active),-8.19% (active),20.4,-84.9% (active),-64% (active),-46.1% (active),31.2,-47.3% (active),-9.07% (active),18.5%,41.6%
O=C(Nc1cccc2ccccc12)c1cc2c(cc1Br)OCO2,88.6%,81%,97.8,125,103%,113%,158%,76.2%,103%,97.8%,89.4%,102,126%,104%,78.6%,114,162%,104%,–,107%
